According to PubChem BioAssay (NCI):
The panel holds about 79,000 compounds, 15% with a hit somewhere; the sample as a whole holds those more often. Values without a mark were called inactive. The source made the active and inactive calls. Cut-off read from the data, not from the text of the source: active = growth inhibition above about 70%; inactive = the rest.

Tests used:
[1] = NCI Yeast Anticancer Drug Screen. Data for the rad52 strain (AID 147);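 note: 0% = growth of vehicle-treated control cultures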; conditions: S. cerevisiae rad52 mutant growth inhibition, active compounds read high
Method in brief: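 Measured: yeast growth inhibition. System: strain with a defined DNA damage repair alteration. Reference: vehicle-treated control cultures.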

[2] = NCI Yeast Anticancer Drug Screen. Data for the rad50EPP+ strain (AID 151);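 note: 0% = growth of vehicle-treated control cultures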; conditions: S. cerevisiae rad50 mutant strain, active compounds read high
Method in brief: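 One strain with a rad50 alteration (rad50EPP+) was compound-treated, its growth then compared to that of vehicle controls.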

[3] = NCI Yeast Anticancer Drug Screen. Data for the mgt1 strain (AID 153); conditions: S. cerevisiae mgt1 mutant growth inhibition, active compounds read high
Method in brief: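 After exposure of the mgt1 yeast mutant to compound, growth was measured and reported as inhibition compared with vehicle controls.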

[4] = NCI Yeast Anticancer Drug Screen. Data for the rad50 strain (AID 155);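 note: 0% = growth of vehicle-only cultures of the same strain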; conditions: S. cerevisiae rad50 strain growth inhibition, active compounds read high
Method in brief: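 Compounds were tested on a yeast strain with an engineered DNA damage repair alteration; the reported value is growth inhibition normalised to vehicle treatment.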

[5] = NCI Yeast Anticancer Drug Screen. Data for the mec2-1 strain (AID 157); conditions: S. cerevisiae mec2-1 strain, active compounds read high
Method in brief: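 Test agents were screened against the mec2-1 yeast strain, with defined DNA repair or cell cycle alteration. Growth was scored as inhibition against vehicle-only controls.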

[6] = NCI Yeast Anticancer Drug Screen. Data for the rad14 strain (AID 159);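 note: 0% = growth of vehicle-treated control cultures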; conditions: S. cerevisiae rad14 strain growth inhibition, active compounds read high
Method in brief: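 Compound-treated yeast with a defined DNA-repair lesion; growth inhibition normalised to vehicle-treated cultures.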

[7] = NCI Yeast Anticancer Drug Screen. Data for the sgs1 mgt1 strain (AID 161);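 note: 0% = growth of cultures given vehicle only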; conditions: S. cerevisiae sgs1 mgt1 strain, active compounds read high
Method in brief: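 Genetically altered yeast, compound exposure, growth inhibition relative to vehicle.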

[8] = NCI Yeast Anticancer Drug Screen. Data for the CLN2oe strain (AID 163);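 note: 0% = growth of vehicle-only control cultures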; conditions: S. cerevisiae CLN2oe strain, active compounds read high
Method in brief: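 Here, growth inhibition in a cell-cycle-altered yeast strain after compound exposure was quantified against vehicle control growth.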

[9] = NCI Yeast Anticancer Drug Screen. Data for the cln2 rad14 strain (AID 165);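 note: 0% = growth equal to vehicle treated cultures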; conditions: S. cerevisiae cln2 rad14 strain, active compounds read high
Method in brief: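 Growth of compound-exposed yeast (cln2 rad14 genotype) measured and expressed as inhibition relative to vehicle.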

[10] = NCI Yeast Anticancer Drug Screen. Data for the bub3 strain (AID 167); conditions: S. cerevisiae bub3 mutant strain, active compounds read high
Method in brief: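 Growth of a checkpoint-deficient yeast mutant is measured after compound exposure. Values represent inhibition relative to vehicle.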

[11] = NCI Yeast Anticancer Drug Screen. Data for the wt2 strain (AID 169);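 note: 0% = growth of vehicle-treated yeast cultures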; conditions: S. cerevisiae wt2 strain growth inhibition, active compounds read high
Method in brief: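 Genetically defined yeast strains from a DNA-repair/cell-cycle panel were used. Compound-exposed yeast growth was measured, and the inhibition was calculated relative to vehicle treatment.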

[12] = NCI Yeast Anticancer Drug Screen. Data for the mlh1 strain (AID 171);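 note: 0% = growth of vehicle-treated control cultures of the same strain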; conditions: S. cerevisiae mlh1 strain growth inhibition, active compounds read high
Method in brief: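 Here the genetically defined yeast mutant is grown with each compound, and the extent to which its growth falls below that of vehicle-exposed cells is reported.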

[13] = NCI Yeast Anticancer Drug Screen. Data for the sgs1 strain (AID 173);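 note: 0% = growth of vehicle-only control cultures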; conditions: S. cerevisiae sgs1 mutant, active compounds read high
Method in brief: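 Relative growth inhibition, referenced to vehicle, was determined in a yeast strain with a defined alteration affecting DNA damage repair or cell cycle control after compound exposure.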

[14] = NCI Yeast Anticancer Drug Screen. Data for the mlh1 rad18 strain (AID 175); conditions: S. cerevisiae mlh1 rad18 strain growth inhibition, active compounds read high
Method in brief: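 In this whole-cell yeast screen, a strain with altered DNA damage repair is challenged with compound, and its growth is measured against matched vehicle-treated controls.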

[15] = NCI Yeast Anticancer Drug Screen. Data for the rad18 strain (AID 177); conditions: S. cerevisiae rad18 mutant growth inhibition, active compounds read high
Method in brief: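 Screen uses a yeast strain with a defined lesion in DNA damage repair; compound effect is read as loss of growth compared to untreated vehicle cultures.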

[16] = at 5.0 µM (retest, dose inferred, filed as 0.5)
[17] = at 50.0 µM (retest, dose inferred, filed as 5.0)

Compound: COc1cc(C(=O)/C=C/c2ccccc2O)ccc1O
- growth inhibition ([1]; at 1.2 µM): -11%
- growth inhibition ([1]; at 3.7 µM): 55%
- growth inhibition ([1]; at 11.0 µM): 98% (active)
- growth inhibition ([1]; at 33.0 µM): 98% (active)
- growth inhibition ([1]; at 100.0 µM): 98% (active)
- growth inhibition ([2]; at 1.2 µM): 11%
- growth inhibition ([2]; at 3.7 µM): 89% (active)
- growth inhibition ([2]; at 11.0 µM): 99% (active)
- growth inhibition ([2]; at 33.0 µM): 99% (active)
- growth inhibition ([2]; at 100.0 µM): 98% (active)
- growth inhibition ([3]; at 1.2 µM): 9%
- growth inhibition ([3]; at 3.7 µM): 84% (active)
- growth inhibition ([3]; at 11.0 µM): 98% (active)
- growth inhibition ([3]; at 33.0 µM): 99% (active)
- growth inhibition ([3]; at 100.0 µM): 98% (active)
- growth inhibition ([4]; at 1.2 µM): 10%
- growth inhibition ([4]; at 3.7 µM): 32%
- growth inhibition [4, 16]: 33%
- growth inhibition ([4]; at 11.0 µM): 98% (active)
- growth inhibition ([4]; at 33.0 µM): 98% (active)
- growth inhibition [4, 17]: 98% (active)
- growth inhibition ([4]; at 50.0 µM): 93.2% (active)
- growth inhibition ([4]; at 100.0 µM): 98% (active)
- growth inhibition ([5]; at 1.2 µM): -7%
- growth inhibition ([5]; at 3.7 µM): 78% (active)
- growth inhibition [5, 16]: 80% (active)
- growth inhibition ([5]; at 11.0 µM): 99% (active)
- growth inhibition ([5]; at 33.0 µM): 98% (active)
- growth inhibition [5, 17]: 99% (active)
- growth inhibition ([5]; at 50.0 µM): 94.4% (active)
- growth inhibition ([5]; at 100.0 µM): 98% (active)
- growth inhibition ([6]; at 1.2 µM): -6%
- growth inhibition ([6]; at 3.7 µM): 62%
- growth inhibition ([6]; at 11.0 µM): 99% (active)
- growth inhibition ([6]; at 33.0 µM): 98% (active)
- growth inhibition ([6]; at 100.0 µM): 98% (active)
- growth inhibition [7, 16]: -4%
- growth inhibition [7, 17]: 98% (active)
- growth inhibition ([7]; at 50.0 µM): 94.4% (active)
- growth inhibition ([8]; at 1.2 µM): 19%
- growth inhibition ([8]; at 3.7 µM): 42%
- growth inhibition ([8]; at 11.0 µM): 99% (active)
- growth inhibition ([8]; at 33.0 µM): 99% (active)
- growth inhibition ([8]; at 100.0 µM): 98% (active)
- growth inhibition [9, 16]: 42%
- growth inhibition [9, 17]: 98% (active)
- growth inhibition ([9]; at 50.0 µM): 92.8% (active)
- growth inhibition ([10]; at 1.2 µM): -20%
- growth inhibition ([10]; at 3.7 µM): 53%
- growth inhibition [10, 16]: 76% (active)
- growth inhibition ([10]; at 11.0 µM): 99% (active)
- growth inhibition ([10]; at 33.0 µM): 99% (active)
- growth inhibition [10, 17]: 97% (active)
- growth inhibition ([10]; at 50.0 µM): 94.2% (active)
- growth inhibition ([10]; at 100.0 µM): 98% (active)
- growth inhibition ([11]; at 1.2 µM): -24%
- growth inhibition ([11]; at 3.7 µM): 50%
- growth inhibition ([11]; at 11.0 µM): 99% (active)
- growth inhibition ([11]; at 33.0 µM): 99% (active)
- growth inhibition ([11]; at 100.0 µM): 98% (active)
- growth inhibition ([12]; at 1.2 µM): 1%
- growth inhibition ([12]; at 3.7 µM): 62%
- growth inhibition ([12]; at 11.0 µM): 99% (active)
- growth inhibition ([12]; at 33.0 µM): 99% (active)
- growth inhibition ([12]; at 100.0 µM): 98% (active)
- growth inhibition ([13]; at 1.2 µM): 8%
- growth inhibition ([13]; at 3.7 µM): 26%
- growth inhibition ([13]; at 11.0 µM): 99% (active)
- growth inhibition ([13]; at 33.0 µM): 99% (active)
- growth inhibition ([13]; at 100.0 µM): 99% (active)
- growth inhibition [14, 16]: 79% (active)
- growth inhibition [14, 17]: 98% (active)
- growth inhibition ([14]; at 50.0 µM): 91.8% (active)
- growth inhibition ([15]; at 1.2 µM): 1%
- growth inhibition ([15]; at 3.7 µM): 47%
- growth inhibition ([15]; at 11.0 µM): 98% (active)
- growth inhibition ([15]; at 33.0 µM): 98% (active)
- growth inhibition ([15]; at 100.0 µM): 98% (active)

Compound: Cc1ccc(S(=O)(=O)NNC(=S)Nc2cccc3ccccc23)cc1
- growth inhibition ([1]; at 1.2 µM): 4%
- growth inhibition ([1]; at 3.7 µM): 2%
- growth inhibition ([1]; at 11.0 µM): 3%
- growth inhibition ([1]; at 33.0 µM): 7%
- growth inhibition ([1]; at 100.0 µM): 6%
- growth inhibition ([2]; at 1.2 µM): 10%
- growth inhibition ([2]; at 3.7 µM): 11%
- growth inhibition ([2]; at 11.0 µM): 20%
- growth inhibition ([2]; at 33.0 µM): 15%
- growth inhibition ([2]; at 100.0 µM): 1%
- growth inhibition ([3]; at 1.2 µM): -1%
- growth inhibition ([3]; at 3.7 µM): -4%
- growth inhibition ([3]; at 11.0 µM): -1%
- growth inhibition ([3]; at 33.0 µM): -28%
- growth inhibition ([3]; at 100.0 µM): 1%
- growth inhibition ([4]; at 1.2 µM): 0%
- growth inhibition ([4]; at 3.7 µM): -4%
- growth inhibition [4, 16]: -4%
- growth inhibition ([4]; at 11.0 µM): -10%
- growth inhibition ([4]; at 33.0 µM): 2%
- growth inhibition [4, 17]: 16%
- growth inhibition ([4]; at 50.0 µM): 9.65%
- growth inhibition ([4]; at 100.0 µM): 2%
- growth inhibition ([5]; at 1.2 µM): 3%
- growth inhibition ([5]; at 3.7 µM): 2%
- growth inhibition [5, 16]: -19%
- growth inhibition ([5]; at 11.0 µM): 4%
- growth inhibition ([5]; at 33.0 µM): 5%
- growth inhibition [5, 17]: 33%
- growth inhibition ([5]; at 50.0 µM): -14.4%
- growth inhibition ([5]; at 100.0 µM): 4%
- growth inhibition ([6]; at 1.2 µM): -6%
- growth inhibition ([6]; at 3.7 µM): -4%
- growth inhibition ([6]; at 11.0 µM): -8%
- growth inhibition ([6]; at 33.0 µM): -4%
- growth inhibition ([6]; at 100.0 µM): -3%
- growth inhibition [7, 16]: -23%
- growth inhibition [7, 17]: 41%
- growth inhibition ([7]; at 50.0 µM): 49.6%
- growth inhibition ([8]; at 1.2 µM): -12%
- growth inhibition ([8]; at 3.7 µM): -14%
- growth inhibition ([8]; at 11.0 µM): -18%
- growth inhibition ([8]; at 33.0 µM): -12%
- growth inhibition ([8]; at 100.0 µM): -1%
- growth inhibition [9, 16]: -1%
- growth inhibition [9, 17]: 17%
- growth inhibition ([9]; at 50.0 µM): 13.4%
- growth inhibition ([10]; at 1.2 µM): -1%
- growth inhibition ([10]; at 3.7 µM): 0%
- growth inhibition [10, 16]: -19%
- growth inhibition ([10]; at 11.0 µM): 10%
- growth inhibition ([10]; at 33.0 µM): 14%
- growth inhibition [10, 17]: 96% (active)
- growth inhibition ([10]; at 50.0 µM): 66.5%
- growth inhibition ([10]; at 100.0 µM): 29%
- growth inhibition ([12]; at 1.2 µM): 0%
- growth inhibition ([12]; at 3.7 µM): -6%
- growth inhibition ([12]; at 11.0 µM): -2%
- growth inhibition ([12]; at 33.0 µM): 0%
- growth inhibition ([12]; at 100.0 µM): -5%
- growth inhibition ([13]; at 1.2 µM): 2%
- growth inhibition ([13]; at 3.7 µM): 4%
- growth inhibition ([13]; at 11.0 µM): 10%
- growth inhibition ([13]; at 33.0 µM): 18%
- growth inhibition ([13]; at 100.0 µM): 17%
- growth inhibition [14, 16]: -8%
- growth inhibition [14, 17]: 29%
- growth inhibition ([14]; at 50.0 µM): -1.25%
- growth inhibition ([15]; at 1.2 µM): -1%
- growth inhibition ([15]; at 3.7 µM): -1%
- growth inhibition ([15]; at 11.0 µM): 2%
- growth inhibition ([15]; at 33.0 µM): -4%
- growth inhibition ([15]; at 100.0 µM): 12%
